# Reference: PubChem BioAssay (NCATS)
# Results filed as inconclusive are left out. Active and inactive are the calls of the source. Calls come from the whole dose curve; as a rule, active = well fitted inhibition curve with a large enough effect; inconclusive = small, poorly fitted or top-dose-only effect; inactive = flat fitted curve, though single readings scatter.
# Experiment: Drug repurposing screens with cells derived from glioblastoma tumor samples (AID 1345199); note: nearly all actives have a fitted effect of over 40% in size
# Details: GBM patient neurospheres viability, ATP luminescence, 48 h; at 21.2 µM (top of the series); tumour line B
# Outline: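 Four patient lines of CD133+ GBM neurospheres were screened at several concentrations; hits were retested in those lines plus three slower-growing GBM lines, using 48-hour treatment and ATP-based viability.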
# % is set by controls: 0 for no effect and ±100 for the full control effect.
row,SMILES,"activity, negative = cell killing"
1,CCC(=O)O[C@@H]1CC(=O)O[C@H](C)C/C=C/C=C/[C@H](O)[C@H](C)C[C@H](CC=O)[C@H](O[C@@H]2O[C@H](C)[C@@H](O[C@H]3C[C@@](C)(O)[C@@H](OC(=O)CC)[C@H](C)O3)[C@H](N(C)C)[C@H]2O)[C@H]1OC,-16.2% (inactive)
2,CC[N+](C)(C)Cc1ccccc1Br,0.866% (inactive)
3,CC[C@H]1OC(=O)[C@H](C)[C@@H](O[C@H]2C[C@@](C)(OC)[C@@H](O)[C@H](C)O2)[C@H](C)[C@@H](O[C@@H]2O[C@H](C)C[C@H](N(C)C)[C@H]2O)[C@](C)(O)C[C@@H](C)/C(=N\OCOCCOC)[C@H](C)[C@@H](O)[C@]1(C)O,-9.58% (inactive)
4,CCOC(=O)O[C@]1(C(=O)COC(=O)CC)CC[C@H]2[C@@H]3CCC4=CC(=O)C=C[C@]4(C)[C@H]3[C@@H](O)C[C@@]21C,-5.02% (inactive)
5,C[C@H](CCC(=O)O)[C@H]1CC[C@H]2[C@@H]3[C@H](O)C[C@@H]4C[C@H](O)CC[C@]4(C)[C@H]3CC[C@]12C,1.96% (inactive)
6,Cc1cc(C(=O)NNCc2ccccc2)no1,-7.11% (inactive)
7,CO[C@@H]1[C@@H](O[C@@H]2O[C@H](C)[C@@H](O[C@H]3C[C@@](C)(O)[C@@H](O)[C@H](C)O3)[C@H](N(C)C)[C@H]2O)[C@@H](CC=O)C[C@@H](C)[C@@H](O[C@@H]2CC[C@H](N(C)C)[C@@H](C)O2)/C=C/C=C/C[C@@H](C)OC(=O)C[C@H]1O,2.63% (inactive)
8,CC(C)NCC1CCc2cc(CO)c([N+](=O)[O-])cc2N1 (stereo not given),-15% (inactive)
9,CC(C)(C)C(=O)OCOC(=O)[C@@H]1N2C(=O)[C@@H](N=CN3CCCCCC3)[C@H]2SC1(C)C,-4.41% (inactive)
10,NCc1ccccc1CC(=O)N[C@@H]1C(=O)N2C(C(=O)O)=C(CSc3nnnn3CC(=O)O)CS[C@H]12,-4.52% (inactive)
